Measured values as given in PubChem BioAssay (NCI).
The panel holds about 79,000 compounds, 15% with a hit somewhere; the sample as a whole holds those more often. Rule as the data show it: active = growth inhibition above about 70%; inactive = the rest.

Tests used:
[1] = NCI Yeast Anticancer Drug Screen. Data for the rad50 strain (AID 155);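 also: 0% = growth of vehicle-only cultures of the same strain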; details: S. cerevisiae rad50 strain growth inhibition; at 50.0 µM; active compounds read high
Method in brief: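 Cells are treated with compound, grown, and their growth is then scored against vehicle-only cultures of the same repair-deficient yeast strain.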

[2] = NCI Yeast Anticancer Drug Screen. Data for the mec2-1 strain (AID 157); details: S. cerevisiae mec2-1 strain, at 50.0 µM, active compounds read high
Method in brief: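 Strain: mec2-1 (DNA repair/cell cycle alteration). Compound exposure, then growth measured; inhibition expressed relative to vehicle.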

[3] = NCI Yeast Anticancer Drug Screen. Data for the sgs1 mgt1 strain (AID 161);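 also: 0% = growth of cultures given vehicle only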; details: S. cerevisiae sgs1 mgt1 strain, at 50.0 µM, active compounds read high
Method in brief: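 Test agents were incubated with a DNA-repair-mutant yeast strain. Growth was then read and compared against vehicle-treated controls.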

[4] = NCI Yeast Anticancer Drug Screen. Data for the cln2 rad14 strain (AID 165);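 also: 0% = growth equal to vehicle treated cultures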; details: S. cerevisiae cln2 rad14 strain, at 50.0 µM, active compounds read high
Method in brief: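 Compounds are applied to the cln2 rad14 yeast strain, and growth is then compared with that of vehicle-treated cultures to give inhibition.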

[5] = NCI Yeast Anticancer Drug Screen. Data for the bub3 strain (AID 167); details: S. cerevisiae bub3 mutant strain, at 50.0 µM, active compounds read high
Method in brief: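 Part of a panel of yeast mutants defective in DNA damage repair or cell cycle regulation. Each strain is grown with compound, and inhibition is calculated relative to solvent-treated cultures.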

[6] = NCI Yeast Anticancer Drug Screen. Data for the mlh1 rad18 strain (AID 175); details: S. cerevisiae mlh1 rad18 strain growth inhibition; at 50.0 µM; active compounds read high
Method in brief: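 Read-out is yeast growth inhibition, calculated against vehicle-only controls. The compound was applied to a strain engineered with DNA damage repair alterations.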

Measured: growth inhibition

Cc1cccc(NC(=O)c2cccc([N+](=O)[O-])c2C(=O)O)c1C
inactive: [1] 4.8% | [2] 11.9% | [3] 3.75% | [4] -7.15% | [5] 25.6% | [6] 10.8%

NC(CCC(=O)NC(CSCNC(=O)Nc1ccc(Cl)cc1)C(=O)NCC(=O)O)C(=O)O (configuration not stated)
inactive: [1] -5.15% | [2] 4.4% | [3] -1.65% | [4] -13.7% | [5] -3.85% | [6] 15.9%

c1cc(CNCCN2CCNCC2)ccn1
inactive: [1] 7.45% | [2] -34.2% | [3] -3.7% | [4] -1.9% | [5] -48.9% | [6] 16.8%

CC(=O)CC(=O)Nc1cccc(C)n1
inactive: [1] -0.4% | [2] -9.95% | [3] -14.3% | [4] 3.8% | [5] 6.25% | [6] 7.25%

O=C1OCC/C1=C1/Nc2ccccc2NC1=O
inactive: [1] -13.1% | [2] -24% | [3] -8.1% | [4] -22.2% | [5] -16.4% | [6] -13.8%

CCCCCCCCCCc1ccc(CCCCCCCCCC)cc1
inactive: [1] 7% | [2] 7.2% | [3] 4.6% | [4] -4.55% | [5] 2.05% | [6] -7.9%

Nc1ccc(F)c(F)c1
inactive: [1] 4.3% | [2] -6.65% | [3] 14.2% | [4] -20% | [5] 2.65% | [6] 13.8%

CCCCCCCC(C(=O)O)C(=O)O
inactive: [1] -2.1% | [2] 0.4% | [3] 10.3% | [4] 10.3% | [5] -2.5% | [6] 11.5%

CC(C)(C)C1=CC(=C2C(=O)C(=O)c3ccccc3C2=O)C=C(C(C)(C)C)C1=O
inactive: [1] -3.2% | [2] -22.2% | [3] -12.7% | [4] 6.85% | [5] 22.4% | [6] -21.5%

CC1(C)CCCC2(C)[C@@H]1CC[C@]13C[C@](C)(CC[C@@H]21)[C@@H]3CO (some centres not stated)
inactive: [1] -17.8% | [2] -2.9% | [3] -22.6% | [4] -3.35% | [5] -32.1% | [6] -19.9%

O=C(N/N=C/c1ccccn1)c1ccccc1
inactive: [1] -1.2% | [2] 23.6% | [3] 10.7% | [4] 19.1% | [5] 13.3% | [6] 3.55%

CC1(C)Cc2[nH]c3ccccc3c(=O)c2-c2nc3ccccc3c(=O)n21
inactive: [1] -5.35% | [2] 6.05% | [3] 4.8% | [4] -35.6% | [5] -2.2% | [6] -12.9%

Oc1ccc2ccccc2c1C=NCCS
inactive: [1] 24.9% | [2] 6.25% | [3] 2.7% | [4] -25.6% | [5] -3.4% | [6] 3.15%

COc1ccc(NC2=CC(=O)C(=O)c3ccccc32)nn1
inactive: [1] -4% | [2] 4.8% | [3] -19.8% | [4] -34.8% | [5] -1.65% | [6] -16%

COc1ccc2c(c1)N=C(NNC1=Nc3cc(OC)ccc3SC1)CS2
inactive: [1] -9.1% | [2] 3.15% | [3] 14.4% | [4] -14.9% | [5] -4.7% | [6] 3.9%

Cc1nc(SCC(=O)Nc2ccc(Cl)cc2)c2sc(=S)n(-c3ccccc3)c2n1
inactive: [1] -14.2% | [2] 4.6% | [3] -1.25% | [4] 2.35% | [5] -4.4% | [6] 5.4%

Nc1nc(N)c2nc3c(nc2n1)CCCC3
inactive: [1] -15.9% | [2] -35.7% | [3] -18.3% | [4] 8.95% | [5] -13.1% | [6] -25.7%

CCCCC/C(C)=N\O
inactive: [1] -19% | [2] 3.8% | [3] 3.35% | [4] -13.6% | [5] -7.15% | [6] 13.2%

NC(CSC(c1ccccc1)(c1ccccc1)c1ccc(C(=O)O)cc1)C(=O)O (configuration not stated)
inactive: [1] 54.2% | [2] -4.1% | [3] 18.5% | [4] 15.5% | [5] 2.2% | [6] 9.85%

Cc1cc2c(cc1C)C(=O)c1ccccc1C2=O
inactive: [1] -29.3% | [2] -36.1% | [3] -15.1% | [4] -6.7% | [5] -30.7% | [6] -21.8%

COC(=O)C1CN(Cc2ccccc2)C(=O)C1=O (configuration not stated)
inactive: [1] -11.3% | [2] -8.75% | [3] 2.65% | [4] -5.1% | [5] 3.95% | [6] 15.2%

O=C(N=C1[Se]C(=Nc2ccccc2)C(=Nc2ccccc2)N1c1ccc(Cl)cc1)c1ccccc1
inactive: [1] -13.8% | [2] -10.4% | [3] -27.1% | [4] -22.9% | [5] -9.25% | [6] -21.4%

CCCCCCCCCCCCCCCCOc1ccc(S(=O)(=O)N/N=c2/sc(-c3ccccc3Cl)nn2C)cc1C(=O)O
inactive: [1] -18.6% | [2] -20.2% | [3] 13.3% | [4] -18.2% | [5] 6.9% | [6] -4.15%

O=c1[nH]c(Nc2ccc(Cl)c(C(F)(F)F)c2)nc2nc[nH]c12
inactive: [1] 17.7% | [2] 7.55% | [3] -9.5% | [4] 9.9% | [5] 8.45% | [6] 23.1%

N=C(N)SCc1ccc(Cl)cc1Cl (tested in a mixture with another compound)
inactive: [1] 34.1% | [2] 12.3% | [3] 6.35% | [4] 3.05% | [5] 7.9% | [6] 26.4%

CC(=O)Nc1cccc(Cc2cccc(NC(C)=O)c2)c1
inactive: [1] 2.75% | [2] -13.3% | [3] -11.9% | [4] -43.4% | [5] -5.1% | [6] -11.6%

COC(=O)C12C3C4C1C1C2C3C41C(=O)N(C(C)C)C(C)C (configuration not stated)
inactive: [1] 7.75% | [2] -1.45% | [3] -3.4% | [4] -3.55% | [5] 3.5% | [6] -14%

COc1ccc(C(=O)CCC(=O)O)c(C)c1
inactive: [1] 7.45% | [2] 13.1% | [3] -0.85% | [4] 1.55% | [5] 19.6% | [6] 5.25%

Cc1ccc(Cl)c(NC(=O)C(=O)C(C(=O)c2ccncc2)C2OC(=O)c3ccccc32)c1 (configuration not stated)
inactive: [1] -14.6% | [2] -26.1% | [3] -37.1% | [4] 6.45% | [5] -5.85% | [6] -17.9%

C1=C(c2ccccc2)CC(c2ccc(-c3ccccc3)cc2)=C1
inactive: [1] 6.9% | [2] 1.15% | [3] 1.55% | [4] -27.6% | [5] -10.2% | [6] 16.4%

CCOc1ccc(/C=C2\C=Nc3ccccc32)cc1
inactive: [1] -3.75% | [2] -10.8% | [3] 3.2% | [4] 6.7% | [5] 16.1% | [6] -5.4%

CCCCCCNC(=O)c1ccc(C(=O)NCCCCCC)cc1
inactive: [1] 3.4% | [2] -13.3% | [3] -27% | [4] -19.5% | [5] 6% | [6] -31.9%

C/C(CC(=O)Nc1ccccn1)=N\c1ccccn1
inactive: [1] 14.2% | [2] -16.5% | [3] -6.6% | [4] -0.35% | [5] 1.95% | [6] 9.95%

CCSC(SCC)C(Nc1ccc([N+](=O)[O-])cc1[N+](=O)[O-])C(OC(C)=O)C(OC(C)=O)C(COC(C)=O)OC(C)=O (configuration not stated)
inactive: [1] 30.9% | [2] 9.65% | [3] 10.2% | [4] 14.8% | [5] -2.9% | [6] 12.8%

CC(=O)Nc1cccnc1
inactive: [1] -18.1% | [2] -3.85% | [3] 4.85% | [4] -21.1% | [5] -19.9% | [6] -2.45%

Clc1ccccc1CSc1cc(SCc2ccccc2Cl)nc(SCc2ccccc2Cl)n1
inactive: [1] -8% | [2] -2.75% | [3] -2.25% | [4] 23.3% | [5] -7.3% | [6] 22%

N#C/C(=C\c1ccccc1Cl)C(=O)c1ccccc1
inactive: [1] 11.4% | [2] 11.8% | [3] -5.9% | [4] 9.9% | [5] 18.9% | [6] 32.4%

CC(=O)OCC1OC(n2nc(/C=C/c3ccco3)c(=O)n(-c3ccccc3)c2=S)C(OC(C)=O)C(OC(C)=O)C1OC(C)=O (configuration not stated)
inactive: [1] 57.5% | [2] 14.8% | [3] 61% | [4] 29.4% | [5] 16.4% | [6] 56.4%

CC(C)(/C=N\O)NO
inactive: [1] -14.8% | [2] -20.4% | [3] 0.4% | [4] 13.6% | [5] -9.05% | [6] -0.9%

O=C1CCC=Cc2c(O)ccc(O)c21
inactive: [1] 8.65% | [2] -5.25% | [3] 17.8% | [4] 0.55% | [5] -1.1% | [6] 27.9%

CCCCCCCCCCC(CO)CCCCCCCC (configuration not stated)
inactive: [1] -14.8% | [2] 8.85% | [3] 5.85% | [4] -1.55% | [5] -9.45% | [6] 4%

Cc1ccc(S(=O)(=O)NC(=O)NC23CC4CC(CC(F)(C4)C2)C3)cc1
inactive: [1] 37.9% | [2] 21.4% | [3] -13.6% | [4] 9.5% | [5] 13.8% | [6] 2.1%
